# Assay results from the supplement of paper PMC8728848.
# Only a selection was taken, and the strongest signals are over-represented in it overall.
# Key:
# Assay in all cases: glycan array binding signal (z-score within array); higher = stronger binding
# Conditions in all cases: glycan notation: IUPAC condensed, linker removed
# [1] = molecular target: Fuc(a1-2)Gal(b1-4)[Fuc(a1-3)]GlcNAc(b1-3)GalNAc
# Method in brief: (§1)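 Columns mapping to the same glycan were averaged after glycan names were converted to IUPAC-condensed notation. The data come from 3228 arrays in the Consortium for Functional Glycomics database, limited to those with an available protein sequence. Binding is reported as a within-array Z-score averaged across arrays of one protein sequence and across linkers.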
# [2] = molecular target: Fuc(a1-2)Gal6S(b1-3)GlcNAc6S
# Method in brief: as §1
# Fuc(a1-2)Gal6S(b1-4)Glc = molecular target: Fuc(a1-2)Gal6S(b1-4)Glc
# Method in brief: as §1
# [3] = molecular target: Fuc(a1-2)[Gal(a1-3)]Gal(b1-3)GlcNAc(b1-2)Man(a1-3)[Fuc(a1-2)[Gal(a1-3)]Gal(b1-3)GlcNAc(b1-2)Man(a1-6)]Man(b1-4)GlcNAc(b1-4)GlcNAc
# Method in brief: as §1
# [4] = molecular target: Fuc(a1-2)[Gal(a1-3)]Gal(b1-3)GlcNAc(b1-3)GalNAc
# Method in brief: as §1
# [5] = molecular target: Fuc(a1-3)[Gal(b1-4)]GlcNAc
# Method in brief: as §1
# [6] = molecular target: Fuc(a1-3)[Gal(b1-4)]GlcNAc(b1-2)Man
# Method in brief: as §1
# [7] = molecular target: Fuc(a1-3)[Gal(b1-4)]GlcNAc(b1-2)Man(a1-3)[Fuc(a1-3)[Gal(b1-4)]GlcNAc(b1-2)Man(a1-6)]Man(b1-4)GlcNAc(b1-4)GlcNAc
# Method in brief: as §1
# [8] = molecular target: Fuc(a1-3)[Gal3S(b1-4)]GlcNAc
# Method in brief: as §1
# [9] = molecular target: Fuc(a1-3)[GalNAc(b1-4)]GlcNAc
# Method in brief: as §1
# [10] = molecular target: Gal(a1-3)Gal(b1-3)[Fuc(a1-4)]GlcNAc(b1-2)Man(a1-3)[Gal(a1-3)Gal(b1-3)[Fuc(a1-4)]GlcNAc(b1-2)Man(a1-6)]Man(b1-4)GlcNAc(b1-4)GlcNAc
# Method in brief: as §1
# Gal(a1-3)Gal(b1-4)GlcNAc = molecular target: Gal(a1-3)Gal(b1-4)GlcNAc
# Method in brief: as §1
# [11] = molecular target: Gal(b1-3)GlcNAc(b1-2)Man(a1-3)[GlcNAc(b1-4)][Gal(b1-3)GlcNAc(b1-2)Man(a1-6)]Man(b1-4)GlcNAc(b1-4)GlcNAc
# Method in brief: as §1
# [12] = molecular target: Gal(b1-3)GlcNAc(b1-3)GalNAc
# Method in brief: as §1
# [13] = molecular target: Gal(b1-4)GlcNAc(b1-3)Gal(b1-3)GlcNAc
# Method in brief: as §1
# [14] = molecular target: Gal(b1-4)GlcNAc(b1-3)Gal(b1-4)GlcNAc(b1-2)Man(a1-3)[Gal(b1-4)GlcNAc(b1-3)Gal(b1-4)GlcNAc(b1-2)Man(a1-6)]Man(b1-4)GlcNAc(b1-4)GlcNAc
# Method in brief: as §1
# [15] = molecular target: Gal(b1-4)GlcNAc(b1-3)Gal(b1-4)GlcNAc(b1-3)Gal(b1-4)GlcNAc
# Method in brief: as §1
# [16] = molecular target: Gal(b1-4)GlcNAc(b1-3)Gal(b1-4)GlcNAc(b1-3)Gal(b1-4)GlcNAc(b1-2)Man(a1-3)[Gal(b1-4)GlcNAc(b1-3)Gal(b1-4)GlcNAc(b1-3)Gal(b1-4)GlcNAc(b1-2)Man(a1-6)]Man(b1-4)GlcNAc(b1-4)GlcNAc
# Method in brief: as §1
# [17] = molecular target: Gal(b1-4)GlcNAc(b1-3)Gal(b1-4)GlcNAc(b1-3)[Gal(b1-4)GlcNAc(b1-3)Gal(b1-4)GlcNAc(b1-6)]GalNAc
# Method in brief: as §1
# Gal3S6S(b1-4)GlcNAc6S = molecular target: Gal3S6S(b1-4)GlcNAc6S
# Method in brief: as §1
# Gal4S(b1-4)GlcNAc = molecular target: Gal4S(b1-4)GlcNAc
# Method in brief: as §1
# Gal4S6S(b1-4)GlcNAc = molecular target: Gal4S6S(b1-4)GlcNAc
# Method in brief: as §1
# Gal6S(b1-3)GlcNAc6S = molecular target: Gal6S(b1-3)GlcNAc6S
# Method in brief: as §1
# Gal6S(b1-4)GlcNAc6S = molecular target: Gal6S(b1-4)GlcNAc6S
# Method in brief: as §1
binder,measurement,setting,value
Pbx2 (Cryptococcus neoformans) (protein) AVSPLPSSTELVFYSQKRRRRRICSTATGSLSTPDPTRMTSDPYKRVGMRFSSVPRLLITFLSLLLLVSAAPPCVRFADYDSINQMFIDGGPGTKVLLCPNRLYRLSGPIIFTAADQEIATYGYPTGSERAVLRVEGRNTATAIQGDCRRCARVSVKNLVVDGNRKKLGRMRDFQLATGLVVLGGNEGQSIQNSWIKNPRGFTAIHIREGDKLQCSGARVEKNEIGPVGEEYDPEKDGDDPEMSPLGRPLADGVSIACRDSFIRDNTFRDNTDAAIVVYCSPGTLIHANHIFAQSLSAMAGILMVDSTPFNGDYTGTVVRSNIIDAVSRTIRVGIGIGPTVWSDDTETILTGGSVIGNGLKGRYMGYGIAAAGLKQWTIKDNWDEAKHEGRKSARCFDEPVNPDPIGLLYNRPTMEDCTVQSGFADHDFQYLVCIDGLYDKTNPPKHDPAPLAHDPSPTNAQEDNTVQQDGGDSKSKSIEQPREASDIEAEPSVEKMFSTGSEMMDDVLEHSHQRMHEVIDHLSRRIDILGAASAGKGSGDSKISEVLDPAMSSHLEKLQRKIEHLEFSLRSQIETAIQLRSAIQGWDQEMALVTDWEYDILLDVRHKLELSSYPHDQPLDPRLMRGQSYLNNEAVLVDDHSHPSLEGENLRAMSDRARLNANEEA,glycan array binding signal (z-score),[1],5.82
same,glycan array binding signal (z-score),[2],3.8
same,glycan array binding signal (z-score),Fuc(a1-2)Gal6S(b1-4)Glc,-0.497
same,glycan array binding signal (z-score),[3],-0.446
same,glycan array binding signal (z-score),[4],-0.12
same,glycan array binding signal (z-score),[5],-0.094
same,glycan array binding signal (z-score),[6],-0.041
same,glycan array binding signal (z-score),[7],0.271
same,glycan array binding signal (z-score),[8],0.057
same,glycan array binding signal (z-score),[9],-0.291
same,glycan array binding signal (z-score),[10],-0.392
same,glycan array binding signal (z-score),Gal(a1-3)Gal(b1-4)GlcNAc,-0.346
same,glycan array binding signal (z-score),[11],0.625
same,glycan array binding signal (z-score),[12],0.091
same,glycan array binding signal (z-score),[13],-0.114
same,glycan array binding signal (z-score),[14],4.98
same,glycan array binding signal (z-score),[15],0.154
same,glycan array binding signal (z-score),[16],4.44
same,glycan array binding signal (z-score),[17],2.83
same,glycan array binding signal (z-score),Gal3S6S(b1-4)GlcNAc6S,6.21
same,glycan array binding signal (z-score),Gal4S(b1-4)GlcNAc,-0.339
same,glycan array binding signal (z-score),Gal4S6S(b1-4)GlcNAc,2.65
same,glycan array binding signal (z-score),Gal6S(b1-3)GlcNAc6S,3.95
same,glycan array binding signal (z-score),Gal6S(b1-4)GlcNAc6S,2.56
